Assay outcomes as filed in PubChem BioAssay.
ABHD5 PLIN5 PPI – inhibitors of human ABHD5-perilipin-5 interaction | Q00G26+Q8WTS1 | Split G. princeps luciferase complementation, luminescence, 4 h | inhibition, % at 4 µM | 360,000 compounds, 0.78% hits | AID 602281;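 active = inhibition above the mean inhibition across every tested compound plus 3 SD, cut at about 22% in these data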;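 also: 0% = DMSO only wells and the 100% control is not disclosed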
Exocytosis inh – blocks lytic granule exocytosis | TALL-104 LAMP-1 surface exposure, flow cytometry; cells stimulated with thapsigargin and PMA | inhibition, % at 10 µM | 360,000 compounds, 0.66% hits | AID 651702;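 active = inhibition above about 55%, limit read from the data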
TLR4-MyD88 BLA – TLR4-MyD88 interaction inhibition in cells; 200,000 compounds, 0.18% hits; inhibition, % at 8.4 µM; HeLa CL3-4 TLR4/MyD88 BLA complementation, FRET ratio; in the data active = inhibition above about 25%;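 also: 0% = vehicle and 100% = reference inhibitor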
PRMT1 FP inh – inhibitors of human PRMT1; inhibition, % at 2.79 µM; Q99873; recombinant PRMT1, activity-based probe fluorescence polarization; AID 652257; 370,000 compounds, 1.3% hits;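 active = inhibition above about 21% made by adding two undisclosed values, limit read from the data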
NOD2-RIPK2 inh – inhibitors of human NOD2-RIPK2 interaction; CHO BLA complementation NOD2-RIPK2, CCF4 ratio; inhibition, % at 4.98 µM; 360,000 compounds, 0.38% hits; AID 624267; O43353; in the data active = inhibition above about 21%;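 also: 0% = vehicle only and 100% = reference blocker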
TLR9-MyD88 block – blocks human TLR9 binding to MyD88. Q9NR96+Q99836. CHO BLA complementation TLR9-MyD88, CCF4 FRET ratio. inhibition, % at 4.98 µM. 340,000 compounds, 0.21% hits. AID 504734;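 active = inhibition above the mean over all tested compounds plus 3 SD, cut at about 21% in these data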;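 also: 0% = DMSO only wells and 100% = clavulanate BLA inhibitor control wells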
ABHD5-PLIN5 conf – confirmation of human ABHD5-PLIN5 interaction inhibitors; shares compounds with ABHD5 PLIN5 PPI; biochemical ABHD5-PLIN5 interaction, luminescence; inhibition, % at 4 µM; 2,200 compounds, 67% hits; AID 651612; in the data active = inhibition above about 23%;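 also: 0% = DMSO vehicle wells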
HNF4 counter – HNF4 split-luciferase signal hit, counter-screen | shares compounds with ABHD5 PLIN5 PPI | HNF4 dimerization, luminescence, biochemical | inhibition, % at 4 µM | 2,200 compounds, 77% hits;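 active = mean inhibition across replicate wells exceeding the computed hit threshold, cut at about 13% in these data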;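 also: light from luciferase halves that rejoin when HNF4 fusion proteins dimerize; 0% = DMSO only wells and the 100% control is not given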
Target sequence (P41235 whole entry, looked up, the tested form may be a part): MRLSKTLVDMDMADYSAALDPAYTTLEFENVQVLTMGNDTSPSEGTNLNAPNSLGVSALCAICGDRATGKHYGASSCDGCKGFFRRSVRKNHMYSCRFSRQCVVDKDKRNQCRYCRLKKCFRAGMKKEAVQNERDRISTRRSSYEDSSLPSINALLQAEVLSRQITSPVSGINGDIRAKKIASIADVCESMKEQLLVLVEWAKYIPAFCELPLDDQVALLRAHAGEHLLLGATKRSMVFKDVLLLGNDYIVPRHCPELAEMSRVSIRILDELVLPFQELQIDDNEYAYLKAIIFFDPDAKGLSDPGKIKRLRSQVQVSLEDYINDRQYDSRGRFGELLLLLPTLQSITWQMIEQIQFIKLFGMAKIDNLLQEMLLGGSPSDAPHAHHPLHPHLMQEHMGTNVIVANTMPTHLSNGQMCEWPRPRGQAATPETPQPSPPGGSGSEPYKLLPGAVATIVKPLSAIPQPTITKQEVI
* = called active by the depositor; . = no result shown. An excerpt weighted towards active compounds, which were near 2.6% of everything screened.

SMILES | ABHD5 PLIN5 PPI | Exocytosis inh | TLR4-MyD88 BLA | PRMT1 FP inh | NOD2-RIPK2 inh | TLR9-MyD88 block | ABHD5-PLIN5 conf | HNF4 counter
O=C(/C=C/c1ccccc1)CC(O)(c1ccccc1)C(F)(F)F (configuration not stated) | 81* | -1 | 8 | -1 | 15 | -9 | 99* | 89*
CCNC(=O)CCc1nc(-c2ccc(C(C)C)cc2)no1 | . | . | . | 3 | . | . | . | .
NCCSC1CC(=O)N(c2ccc(F)cc2)C1=O (configuration not stated) | 3 | -9 | . | 19 | 1 | -3 | . | .
O=C1CC(N2CCN(c3ccccc3)CC2)C(=O)N1c1ccc2c(c1)OCCO2 (configuration not stated) | 7 | 2 | 16 | 4 | -14 | 3 | . | .
CCCCC(=O)NC(c1cccc([N+](=O)[O-])c1)c1ccc2cccnc2c1O (configuration not stated) | 33* | -2 | . | -4 | -1 | 8 | 29* | -2
CCOC(=O)CN1CCCc2nc(-c3ccc(OC)cc3)ccc21 | . | . | . | 5 | . | . | . | .
COc1ccc(/C=C\C(=O)c2c(O)ccc3c(C)cc(=O)oc23)cc1 | 47* | 5 | 2 | -1 | -2 | -10 | 61* | 44*
Oc1cc(NCCN2CCOCC2)cc2cccnc12 | 51* | -2 | . | 21* | -7 | 6 | -4 | 4
CCCc1nc2sc3ccccc3c(=O)c2c(=O)n1Cc1ccco1 | 28* | 2 | 5 | 13 | 2 | 1 | 52* | 74*
O=C1CCCCCCCCCC/C(=N\O)CCCO1 | 92* | 11 | . | 1 | -3 | . | -5 | 1
COc1cc(/C=C(/C#N)C(=O)NC(C)c2ccccc2)cc(OC)c1O (configuration not stated) | 14 | -4 | . | -10 | 0 | -5 | . | .
CC(=O)C1=C(c2cccc([N+](=O)[O-])c2)N(C(C)=O)n2c(C)nnc2S1 | 61* | 56* | -2 | 75* | -2 | -1 | 82* | 47*
COc1ccc(CN(C)C(=O)C(Cc2ccccc2)NC(=O)c2ccccc2)cc1F (configuration not stated) | -17 | -1 | . | -1 | 4 | -7 | . | .
COc1cc2c(cc1OC)CN(c1ccc(F)cc1[N+](=O)[O-])CC2 | -8 | -8 | . | 4 | -9 | -4 | . | .
CC(C)(C)c1csc(NC(=O)CSc2nc3ccccc3c(=O)[nH]2)n1 | -1 | 1 | 6 | 8 | -8 | -9 | . | .
CCN(CC)CCN(CC(=O)Nc1c(C)cc(C)cc1C)C(=O)c1ccccc1 | 24* | 17 | . | -4 | -8 | 4 | 33* | -6
COc1cc(N(C)C)ccc1C=c1c2ccccc2n2c1cc(-c1ccccc1)[n+]2C | 24* | 100* | . | 3 | 12 | 2 | 22 | 26*
Cc1ccc(OCc2nn3c(C4CCCCC4)nnc3s2)cc1 | . | . | . | 8 | . | . | . | .
COc1cnn(-c2ccccc2)c(=O)c1SCc1ccc(Cl)cc1Cl | -3 | 0 | -2 | 17 | 14 | 1 | . | .
COc1cc(OC)cc(-c2c(C#Cc3ccsc3)c3cc(-c4ccc5c(c4)OCO5)ccc3n2C)c1 | 98* | -1 | . | -2 | 10 | -2 | 6 | 1
C#CCOCCOCCOCCNc1nc(N2CCN(C(=O)CCCCCCCCCCNC(=O)[C@@H](CCSC)n3cc(CCO)nn3)CC2)nc(N2CCN(C(=O)CCCCCCCCCCNC(=O)[C@H](CCSC)n3cc(CCO)nn3)CC2)n1 | 44* | 0 | . | -1 | 4 | -11 | 9 | -20
CC(C)C[C@H]1COc2c(Cl)cccc2S(=O)(=O)N1Cc1cccc(Cl)c1 | . | . | . | -1 | . | . | . | .
CN(C)CCOc1ccc(-c2c(-c3ccccc3)sc3ccccc23)cc1 | 29* | -19 | . | -3 | 4 | -1 | 18 | -4
COc1ccc(C=O)cc1-c1cc(C(C)=O)c2n(c1=O)CCC2 | . | . | . | -3 | . | . | . | .
CCOC(=O)c1c(NC(=O)CSc2ncn[nH]2)sc(C(C)=O)c1C | 0 | -4 | . | -2 | 6 | 6 | . | .
SMILES | ABHD5 PLIN5 PPI | Exocytosis inh | TLR4-MyD88 BLA | PRMT1 FP inh | NOD2-RIPK2 inh | TLR9-MyD88 block | ABHD5-PLIN5 conf | HNF4 counter
Cc1ccc(N=C2C(=O)Nc3ccccc32)cc1 | -5 | -16 | . | -1 | 3 | 7 | . | .
COc1ccc2c(c1)N=C(c1[nH]c3ccccc3c1CCN1C(=O)c3ccccc3C1=O)[C@]2(O)CCN1C(=O)c2ccccc2C1=O | . | . | . | 4 | . | . | . | .
O=C1/C(=C/c2ccc(O)cc2)COc2ccccc21 | 25* | -8 | . | 0 | 9 | -5 | 50* | 60*
C#CCOCCOCCOCCNc1nc(N2CCN(C(=O)CCCCCCCCCCNC(=O)Cn3cc(C[C@@H](C)O)nn3)CC2)nc(N2CCN(C(=O)CCCCCCCCCCNC(=O)[C@H](CCCCN)n3cc(CCCC(=O)O)nn3)CC2)n1 | 36* | 2 | . | 1 | -9 | -2 | 0 | 14*
O=C(C(=O)N1CCN(C(=O)C2CCC2)CC1)c1cccc(C(F)(F)F)c1 | . | . | . | -2 | . | . | . | .
O=C(NC1CCCC1)[C@@H]1CCCN1C(=O)[C@@H](NC(=O)N1CCOCC1)c1ccccc1 | . | . | . | -6 | . | . | . | .
Nc1nc(=S)c2[nH]c(=S)[nH]c2[nH]1 | -13 | 6 | . | 14 | 6 | 0 | . | .
NS(=O)(=O)c1ccc(N=Nc2ccc(O)c3ncccc23)cc1 | 24* | 3 | . | 7 | -4 | 2 | 29* | 20*
CCOC(=O)COc1ccc(Br)cc1/C=C\c1[nH]c(=O)[nH]c(=O)c1[N+](=O)[O-] | 64* | -2 | 5 | 6 | -3 | -14 | 85* | 94*
CCc1cc2c(=O)c(-c3nc4ccccc4n3C)c(C)oc2cc1OC(C)=O | -3 | 2 | . | -3 | -9 | -7 | . | .
N=c1c(S(=O)(=O)c2ccccc2)cc2c(=O)n3ccccc3nc2n1Cc1ccco1 | 25* | 2 | 4 | 4 | 15 | 13 | 11 | 25*
CCS(=O)(=O)c1c([N+](=O)[O-])ncn1C | 20 | 2 | 5 | 6 | 1 | -6 | . | .
CCc1ccccc1NC(=O)C1CCN(C(=O)N2CCOc3ccccc32)CC1 | -7 | 5 | . | -1 | -1 | 4 | . | .
CCOC(=O)c1c(C)n(C)c2ccc(OCC(O)CN3CCN(C)CC3)cc12 (configuration not stated) | 4 | 0 | -13 | 1 | 3 | 5 | . | .
Cc1c(C)n(C)c2ccc(C(=O)NCCc3ccco3)cc12 | 12 | -10 | . | 11 | -5 | -4 | . | .
